# Measured values taken from PubChem BioAssay AID1985 (Southern Research Specialized Biocontainment Screening …, 2009).
# In all, about 2,300 compounds went through this assay and about 1,000 (43%) were called active. The set was probably picked from earlier hits. Some of the results follow. Measured potencies and affinities stand elsewhere. Values without a mark were called inactive. The rule behind the calls is not given here.
# Test: modified counter assay using GFP fluorescence, PhoP regulon inhibitor project, dose response (AID 1985)
# Conditions: S. Typhi, 4 h; series mostly up to 150 µM; inhibition: at the top concentration
row,Compound,inhibition
1,COc1ccc(OC)c(C(=O)c2ccc(C(=O)O)cc2)c1,13.8%
2,COC(=O)c1ccc(OC(=O)c2cccnc2)cc1,14%
3,COc1ccc(N(C(=O)c2cccnc2)S(=O)(=O)c2cccc([N+](=O)[O-])c2)cc1,-6.79%
4,COC(=O)c1cn(C(=O)c2ccco2)c2ccccc12,-16%
5,Cc1ccc(NC2=C(Cl)C(=O)OC2OC(=O)c2ccco2)c(C)c1 (centres undefined),1.58%
6,CCN(C1CCCCC1)S(=O)(=O)c1ccc(OC)c(C)c1,10.8%
7,CSC1=NC2(C)CCCCC2C12C=CC(=O)C=C2 (centres undefined),-12.5%
8,COc1ccc(C(=O)CSc2nnc(-c3cnccn3)n2Cc2ccco2)cc1,-8.62%
9,Cc1cc(NC(=O)CSc2nnc(-c3cccnc3)n2N)no1,16.5%
10,Cc1cc(C)c(CSc2ncnc3nc[nH]c23)c(C)c1,-13.6%
11,N#CC(C(=O)C12CC3CC(CC(C3)C1)C2)c1nc2ccccc2[nH]1 (centres undefined),-23.9%
12,Cn1cnc2cc(NC(=O)c3cccs3)ccc21,25.2%
13,CC(=O)c1ccc(NC(=S)NC(NC(=O)c2ccco2)C(Cl)(Cl)Cl)cc1 (centres undefined),26.9%
14,Cc1nn(-c2nc3ccccc3[nH]2)c(N)c1-c1ccccc1,5.82%
15,c1ccc(N2CCN(c3nc4ccccc4[nH]3)CC2)nc1,23.3% [at 75 µM]
16,O=C(Nc1ccc2c(c1)nc1n2CCN(Cc2ccccc2)C1)c1cccs1,-10.1%
17,Cc1nc2ccc(NC(=O)c3cccc(C(F)(F)F)c3)cc2o1,-0.54%
18,COc1ccc(NC(=O)Cn2c(=O)oc3cc(S(=O)(=O)N4CCCC4)ccc32)c(OC)c1,-6.13%
19,COc1cc(CNC(=O)CCC(=O)N2C[C@H]3C[C@H](C2)c2cccc(=O)n2C3)cc(OC)c1OC,-15.7%
20,CC(C)c1ccc(NC(=O)CSc2nnc(-c3ccccn3)n2C)cc1,1.9%
21,Cc1ccc(/C=N/NC(=O)CSc2nc3ccccc3n2C)s1,7.39%
22,COc1ccccc1C(=O)NNC1=C(C(=O)C(F)(F)F)CCC1,22%
23,COc1nc(N(C#N)CC(N)=O)nc(N2CCCC2)n1,-14.6%

row,Compound,inhibition
1,CC1CCN(CC(CS(=O)(=O)c2ccc([N+](=O)[O-])cc2)N2CCC(C)CC2)CC1 (centres undefined),-27.2%
2,O=c1c2cnn(-c3ccccc3)c2ncn1CCc1ccccc1,16.9%
3,COc1cccc(-c2nc(CS(=O)CC(=O)NCCCOC(C)C)c(C)o2)c1 (centres undefined),-17.2%
4,O=C(N/N=C/c1ccc(N2CCCC2)c([N+](=O)[O-])c1)c1cccnc1,19.8%
5,Cc1ccsc1/C=N/NC(=O)c1ccncc1,3.21%
6,Cc1cc(C)n(-c2nc3ccccc3nc2N2CCN(C(=O)c3ccc(F)cc3)CC2)n1,-26.8%
7,CSc1nnc(-c2cccc(NC(=S)NN)c2)o1,-45.2%
8,Cc1cccc(-n2ccnc2CN2CCN(C3CCCC3)C(CCO)C2)c1 (centres undefined),5.03%
9,C[N+](C)(CCCCCC[N+](C)(C)CCCN1C(=O)c2cccc3cccc(c23)C1=O)CCCN1C(=O)c2cccc3cccc(c23)C1=O,15.2%
10,O=C(c1ccccc1F)N1C(=O)c2cccc3cccc1c23,1.1%
11,Cc1ccc(/C=N/n2c(C)nc3ccccc3c2=O)s1,-5.95%
12,Cc1ccc(-c2[nH]ncc2/C=N/n2c(C)nc3ccccc3c2=O)cc1,24.4%
13,CCc1ccccc1NC(=O)c1onc(C)c1Cl,-34.5%
14,Cc1onc(-c2ccccc2Cl)c1C(=O)NNC(=O)C1CCN(Cc2ccccc2)CC1,-13.4%
15,CCCN(CCC)CCNC(=O)C1CCN(Cc2nc(-c3ccc(Cl)cc3)oc2C)CC1,29.4%
16,O=C(/C=C/c1ccccc1)NC(=S)N1CCSCC1,-10.6%
17,O=C(/C=C/c1ccccc1)OCc1cnc(Cl)s1,-4.85%
18,COC(=O)c1cc2nc(-c3ccccc3)cc(C)n2n1,14.7%
19,CCC(C)n1c(SCC(=O)NCc2ccco2)nnc1-c1cccc(S(=O)(=O)N2CCOCC2)c1 (centres undefined),15.2%
20,COC(=O)c1ccccc1NC(=O)CSc1ncn[nH]1,-15.8%
21,CSc1cccc(NC(=O)/C=C/c2ccco2)c1,23.1%
22,COc1cccc(C(=O)Nc2cccc(SC)c2)c1,8.22%
23,Cc1ccc(-c2c[n+](Cc3ccc(Cl)c(Cl)c3)c3n2CCC3)cc1,-16.3%

row,Compound,inhibition
1,CC1CCCC(NC(=O)COC(=O)Cc2c[nH]c3ccccc23)C1C (centres undefined),-10.8%
2,CCC(=O)Nc1nc(C)c(C(=O)N2CCCCC2)s1,8.55%
3,CC(/C=C\c1cccnc1)=C/C(=O)O,1.58%
4,O=C(N/N=C/c1cccnc1)c1ccc(F)cc1,2.11%
5,Cc1ccc(C(C)C)c(OCCNC(=O)c2ccccc2O)c1,29.6%
6,O=C(Nc1ncccc1O)c1c(O)c2ccccc2[nH]c1=O,17.4%
7,CCC(Sc1nccn1C)C(=O)Nc1nnc(C)s1 (centres undefined),-7.61%
8,OCCN1CCN(Cc2cc(Cl)c3cccnc3c2O)CC1,39.2%
9,Cc1ccc(-c2noc(CN3CCCCC3)n2)cc1,-29.6%
10,Cc1nc(N2CCOCC2)c2c(C)c(C(=O)Nc3ccccc3C(F)(F)F)sc2n1,21.2%
11,O=c1c2ccccc2nc(COc2ccccc2)n1/N=C/c1ccc(O)cc1O,15.7%
12,CCn1c(SCC(=O)Nc2oc(-c3ccccc3)c(-c3ccccc3)c2C#N)nnc1-c1ccco1,30%
13,CCCC(CCC)C(=O)NCCN1CCOCC1,-18.2%
14,COc1cccc(-c2ccc(SCc3ccccn3)nn2)c1,-17.4%
15,Fc1ccc(/C=N/Nc2nc3ccccc3[nH]2)cc1F,21.8%
16,CC1CCN(CCOCCOc2ccc(Br)cc2Cl)CC1,21.5%
17,COC(=O)c1cc2sccc2n1Cc1nc(-c2ccc(OC)cc2)oc1C,-9.46%
18,Oc1c(CN2CCN(c3ccccn3)CC2)cc(Cl)c2cccnc12,6.65%
19,Cc1cc2cc(CNC(=O)C(C)Oc3ccccc3)ccc2n1C (centres undefined),-17.3%
20,CNCCCC1c2ccccc2C=Cc2ccccc21,37.2%
21,COc1cc(OC)c(C2CC(=O)N3CN(c4ccccc4)CSC3=C2C#N)cc1OC (centres undefined),0.55%
22,COc1ccccc1-c1nc(C(F)(F)F)c(OC)o1,-6.77%
23,Cc1nc(C)c(-c2ccc(SCc3ccccc3F)nn2)s1,-17.5%

row,Compound,inhibition
1,NC(=O)c1cc(S(=O)(=O)Nc2cccc(F)c2)co1,23.2%
2,O=C(NC1=NCCS1)c1cccc2ccccc12,-30.7%
3,Cc1c(/C=N/NC(=O)c2sc3ccccc3c2Cl)cnn1C,12.1%
4,CCn1ncc(/C=N\NC(=O)c2csc3ccccc23)c1C,-13.8%
5,COc1ccc(C(=O)N/N=C/c2cccnc2)cc1,32.4%
6,O=C(NC1CC1)C1CCN(C2CCN(C(=O)Cc3ccc(F)cc3)CC2)CC1,-0.34%
7,CN1C(=O)N2CN(C3CCCCC3)CN3C(=O)N(C)C1C23 (centres undefined),26.2%
8,CCn1nccc1C(=O)Nc1cc(Cl)cc(Cl)c1,14.2%
9,O=C(CCN1CCC(c2ccccc2)C1)c1ccc2c(c1)OCCO2 (centres undefined),-0.06%
10,O=C(c1cccs1)N1CCC(N2CCN(c3ccccc3)CC2)CC1,0.94%
11,COc1ccc(C(=O)N2CCN(C(=O)Cc3ccccc3)CC2)cc1OC,-8.35%
12,O=C(CCN1CCN(c2ccccc2)CC1)c1ccc(Cl)cc1,27%
13,CCOC(=O)N1CCN(CC(=O)Nc2ccc(F)cc2F)CC1,-11%
14,O=C(C[n+]1cn(C(F)F)c2ccccc21)c1ccc(Br)cc1,-42.7%
15,CCOC(=O)N1CCN(CCC(=O)c2ccc(Br)cc2)CC1,36.8%
16,O=c1[nH]n(-c2ccccc2)c(=O)c2ccccc12,25.6%
17,CCOc1ccc(S(=O)(=O)N2CCC(C(=O)NCCN3CCOCC3)CC2)cc1C,10.5%
18,O=c1c2ccccc2ncn1Cc1ccc(Cl)cc1,-17.5%
19,CC(=O)C1=C(O)C(=O)N(CCN2CCOCC2)C1c1ccccc1 (centres undefined),6.14%
20,CCc1ccc(C(=O)CC2(O)C(=O)N(CN3CCOCC3)c3ccccc32)cc1 (centres undefined),19.9%
21,CCC[C@H](CN[C@@H](CNC)[C@H](C)CC)NCCc1cc(C(F)(F)F)cc(C(F)(F)F)c1,-3.97%
22,O=C(COC(=O)/C=C/c1cccc(C(F)(F)F)c1)NCc1ccccc1,-28.6%
23,COc1cc2c3cc1Oc1cc(ccc1O)C[C@@H]1c4c(cc(OC)c(O)c4Oc4ccc(cc4)C[C@H]3N(C)CC2)CCN1C,3.53%

row,Compound,inhibition
1,Cc1ccc(C(C[N+](=O)[O-])n2nc(C)cc2C)cc1 (centres undefined),35% [at 75 µM]
2,CCN1C(=O)NC(c2ccccc2)C1=O (centres undefined),18%
3,CCN(CC)CCCCCCCCOC(=O)c1cc(OC)c(OC)c(OC)c1,-1.68%
4,COc1cc(C(c2nnnn2C2CCCC2)N2CCN(C)CC2)cc(OC)c1OC (centres undefined),2.81%
5,O=S1(=O)CC=C(CSc2nc3ccccc3[nH]2)C1,-9.82%
6,Cc1ccc(-n2[nH]c(C)c(C=NCc3ccncc3)c2=O)cc1,-15.4%
7,Cc1ccnc(NS(=O)(=O)c2ccc(N=CC3=C(O)CC(C)(C)CC3=O)cc2)n1,33.4%
8,CCC(Oc1ccccc1)C(=O)Nc1nnc(S(=O)(=O)N2CCCCC2)s1 (centres undefined),-6.86%
9,CCOc1ccc(C2CC(=O)NC(SCC(=O)OC)=C2C#N)cc1 (centres undefined),9.67%
10,COc1ccc(-c2cc(C(=O)Nc3ccc(S(=O)(=O)Nc4onc(C)c4C)cc3)c3ccccc3n2)cc1OC,9.88%
11,CCC(CC)C(=O)NCCc1cc2ccc(C)cc2[nH]c1=O,-11.5%
12,O=Cc1ccc(N2CCCCCC2)cc1,-1.36%
13,CCOC(=O)C1=C(C)NC(SCC(N)=O)=C(C#N)C1c1ccncc1 (centres undefined),-2.55%
14,COc1ccccc1C(=O)N1CC2(C)CC1CC(C)(C)C2 (centres undefined),-17.9%
15,COc1ccc(Cl)cc1-c1n[nH]c(=S)o1,22.8%
16,COc1ccc(-c2nnn(-c3ccc(Cl)cc3Cl)c2N)cc1,18.2%
17,Clc1ccc2nc(N3CCCCC3)[nH]c2c1,36.1%
18,Clc1ccc(/C=C/c2ncc[nH]2)c(Cl)c1,-14.2%
19,CN(C)C(CNc1ccc([N+](=O)[O-])cc1C#N)c1ccccc1 (centres undefined),0.73%
20,CCN1CCN(Cc2ccc(NC(=O)c3ccc(C)c(NC(=O)C(=O)c4c[nH]c5ccccc45)c3)cc2C(F)(F)F)CC1,22.5%
21,COc1ccc(C(=O)C2CCN(CC(=O)Nc3cc(C)cc(C)c3)CC2)cc1,5.89%
22,O=C(CSC1=NCCS1)Nc1nc2c(s1)CCCC2,-5.66%
